Laboratory results published in PubChem BioAssay.

Experiment: basal HepG2 mitochondrial membrane potential changes, profiling panel, cell-based, JC-1 fluorescence, 24 h, 100 nL compound (AID 1167); also: test concentration not given here
Settings: higher = more signal

Compound	z-score
NC(=O)NCC#Cc1ccc2c(c1)[C@]1(C(=O)N2)[C@H](C(=O)N2CCN(c3ncccn3)CC2)[C@H]2C(=O)O[C@H](c3ccccc3)[C@H](c3ccccc3)N2[C@@H]1c1ccc(O)cc1	-1.99
COc1ccc(C#Cc2ccc3c(c2)[C@]2(C(=O)N3)[C@H](c3ccc(O)cc3)N3[C@H](c4ccccc4)[C@H](c4ccccc4)OC(=O)[C@H]3[C@@H]2C(=O)Nc2nc3ccccc3s2)cc1	-2.28
COCCCNC(=O)[C@@]1(Sc2ccc(C)cc2)CC(=O)N(C2Cc3ccccc3C2)[C@@H]1c1ccc(CO)cc1	0.17
CCC1=C2CN(Cc3ccccc3)[C@@H](C(=O)Cc3ccccc3)C2C=CCC1 (stereo partly drawn)	0.821
CCOC(=O)C1=C[C@@H](C(C)(C)C)N(S(=O)(=O)c2ccc(C)cc2)[C@H]1c1cccc2ccccc12	3.37
C=CCC(OC(C)=O)[C@@H]1[C@@H](N(Cc2cc3ccccc3o2)C(=O)Cc2ccc(F)cc2)c2cc(OCCCO)ccc2N1C(=O)Cc1ccc2ccccc2c1 (stereo partly drawn)	1.22
COC(=O)[C@@]1(Cc2ccc(OC)cc2)[C@H]2c3cc(C(=O)N4CCCC4)n(CCc4c[nH]c5ccc(OC)cc45)c3C[C@H]2CN1C(=O)c1ccccc1	-0.205
COC(=O)[C@@]1(Cc2ccc(OC)cc2)[C@H]2c3cc(C(=O)N(C)C)n(Cc4ccc(C)o4)c3C[C@H]2CN1C(=O)c1ccccc1	4.47
CC(C)c1ccc(NN2C(C(O)c3ccc(F)cc3)C=CC3C(=O)N(c4ccccc4)C(=O)C32)cc1 (stereo not drawn)	-1.18
COc1cc2c(cc1O)C(C1CC1)N(C)CC2 (stereo not drawn)	0.283
CCCCN1CC=CC23O[C@@H]4/C=C\CCCOC(=O)C4[C@H]2C(=O)N(CCO)[C@@H]3C1=O (stereo partly drawn)	-0.415
COCCCNC(=O)[C@@]1(CCC(=O)OC(C)(C)C)N=C(c2ccc(OCCCO)cc2)O[C@H]1c1ccccc1N=[N+]=[N-]	1.74
CS(=O)(=O)CCOC(=O)C1=CC(c2ccc(CO)cc2)=CC(C2CC2)N(Cc2sc3ccccc3c2Cl)C=C1C(=O)OCCS(C)(=O)=O (stereo not drawn)	0.424
COCCOC(=O)N1C(=O)[C@@]2(c3ccccc31)[C@H](C(=O)NC[C@H](O)c1ccccc1)[C@H]1C(=O)O[C@H](c3ccccc3)[C@H](c3ccccc3)N1[C@@H]2c1ccc(O)cc1	-1.33
CN(C)C(=O)[C@]1(Cc2ccccc2CN=[N+]=[N-])N=C(c2ccc(OCCCO)cc2)O[C@@H]1c1ccccc1	-0.117
COc1cc(OC)c(C(O)C2C=CC3C(=O)N(Cc4ccccc4)C(=O)C3N2n2cnnc2)cc1Br (stereo not drawn)	-0.769
C=C[C@H](C)[C@H](OC(=O)Nc1ccc(SC)cc1)c1ccc(OCCO)cc1	-2.67
CCOC(=O)C1=C[C@@H](C(C)C)N(S(=O)(=O)c2ccc(C)cc2)[C@H]1c1ccc(C(F)(F)F)cc1	3.7
CCOC(=O)C[C@H]1[C@H](OC(=O)c2ccc(-c3ccccc3)cc2)[C@@H](NC(=O)CC(C)C)c2cc(OCCCO)ccc2N1C(=O)c1ccc2ccccc2n1	1.66
COc1cccc(C)c1NC(=O)O[C@H]1[C@H](OC(=O)Nc2ccccc2-c2ccccc2)[C@H](OC(=O)Nc2ccccc2-c2ccccc2)[C@@H](OC)O[C@@H]1CO	-0.214
C=C(COC)C(=O)CC[C@@H](OC(C)=O)c1cccc(OCCO)c1	-0.0521
C=CCNC(=O)[C@@H]1[C@H]2C(=O)O[C@H](c3ccccc3)[C@H](c3ccccc3)N2[C@H](c2ccc(OCCO)cc2)[C@@]12C(=O)N(C(=O)OCCOC)c1ccc(C#Cc3ccc(OC)cc3)cc12	-0.638
CCCNC(=O)[C@@]1(C)c2ccccc2C(=O)N(c2ccc(C)cn2)[C@H]1c1ccc(CO)cc1	0.204
CC(=O)NCCCC[C@@H]1NC(=O)[C@@H]2C[C@H](C(=O)NCCCCCN)[C@H](c3ccc(O)cc3)N2C1=O	0.651
CC1CC/C=C\[C@H]2OC34C=CCN(Cc5ccccc5)C(=O)[C@H]3N(C(CO)C(C)C)C(=O)[C@@H]4C2C(=O)O1 (stereo partly drawn)	-0.213
COc1ccc(CCNC(=O)[C@@]2(c3ccc([N+](=O)[O-])cc3)CC(=O)N(C3CCCCC3)[C@@H]2c2ccc(CO)cc2)cc1	2.85
C=CCC(OC(C)=O)[C@@H]1[C@@H](N(Cc2cccc3ccccc23)C(=O)Cc2ccc(OC)cc2)c2cc(OCCCO)ccc2N1C(=O)c1ccc(-c2ccccc2)cc1 (stereo partly drawn)	2.36
COc1ccc([Si](C)(C)[C@@H]2[C@@H](CCO)O[C@]3(C(=O)N(Cc4ccccc4)c4ccc(NC(=O)[C@H](C)O)cc43)[C@H]2C)cc1	-2.7
